According to the supplement of paper PMC6555819:

Test system: VDR:RXRa (NR concentration 270 nM, RXRa partner concentration 90 nM)
Test: PBM binding z-score (relative to random genomic background probes); higher = stronger binding; sequences stand for … in GC…GCGATTGACAGCGTAGAATGAAGG
Description: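 Protein-binding microarray (Agilent 4x180K custom design, double-stranded 60-nt probes: 5' GC cap, 34-nt variable region, 24-nt constant primer region; full probe sequence given). Purified or IVT nuclear receptor:RXRα heterodimers (3:1 NR:RXRα, mostly 270:90 nM) or homodimers were incubated for 1 h in PBS with 2% milk and no ligand, then detected with Alexa488 antibodies. Fluorescence from o1-orientation probes (~5 replicates averaged) was converted to z-scores against 500 random hg19 background probes. Variable regions are seed direct-repeat (DR0–DR5) sites, all their single-nucleotide variants and half-site ablations.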

Sequence | PBM binding z-score
CCTAGCAGGCCGATCTGGGTCACTCAAGGCTTGA | 0.114
AGAATGTGGTTACCAAAGATCAGGGAAACGCTTG | -0.233
CATACAGGGTCAGCTCGGCCAGAGTAGGGACGGC | 3.32
TCTTGTAGATCAGCTGGTTAAGAAAGCTGGCCAA | -0.152
ATCTCTAGGTACGACTCAGTTCAGTGAAGAACGC | 1.28
TGAATGAGGCTAAAGATCAGGGAACGTGGCGTCG | -0.503
TCTTGTAGATCAATAGGGGTTAAGAAAGTGCGCT | 2.64
GCTTGCAGGCCATTTGGGTCACTCAATGACGGGC | 1.08
GTACCAAGGTGAGTAGGTCGTTGATGAGTAGGCG | 0.177
AGAATGAGGTTATACGTAGATCCGGGAAGAAAGT | 1.15
AGTCAAAGTTCACTAGGTAACGTTAGATTCAGCT | 4.07
TCTTGTAGATCAACAGGAGTTTAAGAAAGATCGA | 0.517
CCGAGTAAGTTATGGGGCATTCAGGCAACGGTGA | -0.346
CCTTACGGGTGACGAGGTTATAGCACGACGAGCG | 0.935
GCTAGCAGGCCATTTGGGTCACTCCATGACGGGC | 0.513
GCTGCTAGGTCAACTGATGGTCTGCTAAAGCTCG | 1.29
CCGAGTAGGTTTTGGGGCATTCAGGCAACGGTGA | -0.239
CCTAGTTGGTCAAGGTTACACACGCTATAGGTAC | 1.5
CCTAGTTGGTCCAGGTCACACACGCTATAGGTAC | 2.54
TATACAGGGTCAAATGCCAGAGTACGAATGTCGA | 4.82

Sequence | PBM binding z-score
GCAGACAGGTCAAACGCAGGTAACTCAGGGTGGC | 3
CATAGCAGGCCAGGGTCACTCAAGCATTTCGCTT | 2.92
ACTTACGGGTCAACGAGGTTATATCACGCGTATA | 7.44
ATGGAAAGGTCGACGAGGTGAGTATACACCGTTT | 5.25
CCGAGTAGGTTATGGGGCCTTCAGGCAACGGTGA | -0.408
TTACCAAGGTGAAAGGTCGTGGATGCACGCCTTG | 3.28
TCATATACGTAAAGGTGAAAGTCGAACGATATGA | 1.05
CCTGCTAGGTCATGGTCACCTAATCTACAGTATG | 2.03
AGATTGAGGTTATTAAGATCAGGGAATTGCGGTC | 2.28
AGAATGAGGTTATTAAGATGAGGGAATTGCGGTC | 1.15
ACTAGCAGGCCAAGTTTGGCTCACTCAAACAAAG | -0.767
GGAACGAGGGCATTCGCGTTGATAGCATGGCGAT | 1.53
AGTCAAAGTTCAGTACGAGGTAACGTAAAGCACG | 2.89
TCTTGTAGATCAAAGGTTAAAAAAGCCGAAGCCT | 1.64
TCATATAGGTAAACAGGTGAAAGTTCGTAAGTTA | 1.98
GCTCGGAGGACAAGGTCAGAGCGTTGTCCGTAGA | 1.67
ACAGACAGGTGATGAAGGTACCTCAGGCTATCAT | -0.291
CCGACTGGGGCATAAGGTTACCACAAGCCAGCCC | 0.105
CCTTACGGGTCACGATGTTATAGCACGACGAGCG | 3.73
ACAGACAGGTGAGGGAAGGTAACTCAGCTGGACG | -0.405
